Measured values published in PubChem BioAssay (NCATS).
Where “and” joins values, the source holds several entries; their conditions need not be identical. Equal values may be shown once. Results filed as inconclusive are left out. A call without a number means that no potency is given here. Calls of active or inactive are those of the source. Unless noted, calls follow the shape of the dose curve; as a rule, active = well fitted curve in the direction sought with a large enough effect in the repeat runs; inconclusive = weak or mixed curves; inactive = no such curve, though single readings can be large; an effect the other way counts as inactive or inconclusive.

Tests used:
[1] = molecular target: Cytochrome P450 2D6 (Homo sapiens) (UniProt P10635); test: Cytochrome P450 family 2 subfamily D member 6 (CYP2D6) small molecule antagonists: luciferase biochemical (cell-free) qHTS assay (AID 1645840); also: nearly all actives have a fitted effect of over 55% in size
Method in brief: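 P450-Glo luminescent screen: recombinant CYP2D6 enzyme–proluciferin substrate mix preincubated with compound 10 min at room temperature, then NADPH regeneration added for 1 h at room temperature. Detection reagent added for 20 min; luciferin light read as relative luminescence units.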

[2] = molecular target: Cytochrome P450 2C9 (Homo sapiens) (UniProt P11712); test: Cytochrome P450 family 2 subfamily C member 9 (CYP2C9) small molecule antagonists: luciferase biochemical (cell-free) qHTS assay (AID 1645842); also: nearly all actives have a fitted effect of over 55% in size
Method in brief: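 Luminescence, after 20 min with luciferin detection reagent, reflected CYP2C9 turnover during a 1 h NADPH-driven reaction at 37C. Enzyme-substrate mix contained 0.4% bovine serum albumin and was preincubated with compound 10 min at room temperature.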

[3] = Primary qHTS for inhibitors of nuclear receptor binding SET domain protein 2 (NSD2) in an isogenic RCH-ACV NSD2 p.E1099K mutant (9B) (AID 1645876; active = well fitted curve in the direction sought with a large enough effect; an effect the other way counts as inactive or inconclusive; also: nearly all actives have a fitted effect of over 70% in size)
[4] = Primary qHTS for inhibitors of nuclear receptor binding SET domain protein 2 (NSD2) in an RCH-ACV wild type WT cells (2C) (AID 1645877; active = well fitted curve in the direction sought with a large enough effect; an effect the other way counts as inactive or inconclusive; also: nearly all actives have a fitted effect of over 70% in size)
Potency is read from the fitted curve at half-maximal effect.

Chain of Cytochrome P450 2D6 (Homo sapiens) (P10635 whole entry, looked up): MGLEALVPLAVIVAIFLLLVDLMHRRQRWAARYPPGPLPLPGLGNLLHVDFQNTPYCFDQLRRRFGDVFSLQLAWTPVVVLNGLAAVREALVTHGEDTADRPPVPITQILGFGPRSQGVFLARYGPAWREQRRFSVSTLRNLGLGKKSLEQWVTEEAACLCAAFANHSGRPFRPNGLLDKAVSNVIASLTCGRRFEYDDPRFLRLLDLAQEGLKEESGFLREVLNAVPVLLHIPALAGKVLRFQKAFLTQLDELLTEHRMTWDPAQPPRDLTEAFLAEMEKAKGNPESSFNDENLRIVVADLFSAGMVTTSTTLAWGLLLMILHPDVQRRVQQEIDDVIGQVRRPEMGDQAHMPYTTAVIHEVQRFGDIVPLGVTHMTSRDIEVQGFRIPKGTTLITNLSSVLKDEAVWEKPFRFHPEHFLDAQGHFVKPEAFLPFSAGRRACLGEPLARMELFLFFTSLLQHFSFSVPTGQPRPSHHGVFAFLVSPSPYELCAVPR
Chain of Cytochrome P450 2C9 (Homo sapiens) (P11712 whole entry, looked up): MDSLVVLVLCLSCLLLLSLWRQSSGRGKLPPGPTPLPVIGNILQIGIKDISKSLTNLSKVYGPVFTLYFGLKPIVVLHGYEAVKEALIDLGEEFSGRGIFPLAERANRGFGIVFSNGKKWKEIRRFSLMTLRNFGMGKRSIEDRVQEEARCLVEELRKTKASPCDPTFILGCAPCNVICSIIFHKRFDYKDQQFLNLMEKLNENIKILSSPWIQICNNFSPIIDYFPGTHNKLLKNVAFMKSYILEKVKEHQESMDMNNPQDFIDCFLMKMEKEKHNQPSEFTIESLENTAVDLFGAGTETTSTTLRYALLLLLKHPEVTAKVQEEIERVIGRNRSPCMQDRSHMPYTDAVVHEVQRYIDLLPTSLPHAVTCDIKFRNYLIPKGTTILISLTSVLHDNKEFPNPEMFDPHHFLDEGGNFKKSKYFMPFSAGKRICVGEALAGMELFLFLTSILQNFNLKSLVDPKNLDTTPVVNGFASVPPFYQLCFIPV

Compound	Potency [1]	Potency [2]	Potency [3]	Potency [4]
Oc1cc(O)cc(O)c1	inactive	inactive		
CCCCCCOC(=O)c1cccnc1	10.7 µM (active)	15.1 µM (active)		
CC12CCC(C[N+](C)(CCC[N+](C)(C)C)C1)C2(C)C (stereo not drawn)	inactive	inactive		
C[C@H]1O[C@@H](O[C@H]2[C@@H](O)C[C@H](O[C@H]3[C@@H](O)C[C@H](O[C@H]4CC[C@@]5(C)[C@H](CC[C@@H]6[C@@H]5C[C@@H](O)[C@]5(C)[C@@H](C7=CC(=O)OC7)CC[C@]65O)C4)O[C@@H]3C)O[C@@H]2C)C[C@H](O)[C@@H]1O	inactive	inactive	40.9 nM (active) and 66.1 nM (active)	51.5 nM (active) and 118 nM (active)
O=C(CO)[C@@H](O)[C@H](O)[C@@H](O)C(=O)O	inactive	inactive		
CC(CCc1ccc(O)cc1)NCC(O)c1ccc(O)cc1 (stereo not drawn)	6.74 µM (active)	inactive		
CCCc1ccc(C(=O)O)cc1	inactive	inactive		
O=C(OC1C[C@@H]2CC3C[C@H](C1)N2CC3=O)c1c[nH]c2ccccc12 (stereo partly drawn)	6.74 µM (active)	16.9 µM (active)		
CC1(O)CCC(C(C)(C)O)CC1 (stereo not drawn)	inactive	inactive		
O=S(=O)(O)CCCS(=O)(=O)O	inactive	inactive		
CO[C@H]1O[C@@H]2O[C@@]3(C)CC[C@H]4[C@H](C)CC[C@@H]([C@H]1C)[C@@]24OO3	inactive	39.8 µM (active)		
Cc1cccc(C)c1NC(=O)C1CCCCN1C (stereo not drawn)	9.52 µM (active)	inactive		
C[C@H](CCCC(C)(C)O)[C@H]1CC[C@H]2[C@@H]3CC=C4C[C@@H](O)CC[C@]4(C)[C@H]3CC[C@]12C	inactive	inactive		
